In PubChem BioAssay AID463173 (ICCB-Longwood Screening Facility, Harvard Medical School, 2010):
Hit rate of the full screen: of about 52,000 compounds, about 1,700 (3.3%) were called active. The entries come from a sample that favours actives as a whole. A number with no mark means an inactive call. No stated cut-off is given here; in the data, active means survival mostly below about 52% (no sharp cut-off); inactive means mostly above about 56%.

Each compound was assayed on Wild type (assay: S. aureus survival, RN4220 and DeltatarO strains – OD600, teichoic acid synthesis inhibitors, primary screen (AID 463173)). Settings: S. aureus RN4220 wild type/DeltatarO growth, OD600, 18 h, active compounds read low, screened at 18.75 µg/mL (by protocol).
`CSc1cccc(Nc2cc(C(=O)NCCc3ccc(Cl)cc3)c3ccccc3n2)c1` showed a survival of 120%. `COc1ccc2c(C)cc(SCC(=O)Nc3nsc(-c4ccc(C(C)(C)C)cc4)n3)nc2c1` was tested, and the survival was 5% (active). With `Cc1cccc(S(=O)(=O)c2cn(Cc3ccccc3)c3cc(N4CCCCC4)c(F)cc3c2=O)c1` the survival was 99%. `Cc1cccc(NS(=O)(=O)c2ccc3nc(-c4ccccc4)[nH]c3c2)c1C` showed a survival of 129%. `O=C(CCn1c(=O)c2sccc2n(Cc2ccc(F)cc2Cl)c1=O)NCc1ccc2c(c1)OCO2` was tested, and the survival was 92%. In the case of `O=C(Cn1c(SCC(=O)Nc2ccc(F)cc2)nc2ccccc21)NCc1ccc(F)cc1`, the survival is reported as 63%. `Cc1ccc(NC(=O)CCCn2nc(C)c3c(C)n(-c4ccccc4)nc3c2=O)c(Cl)c1` showed a survival of 113%. In the case of `CCCCc1c(C)nc2c(-c3ccc(Cl)cc3)c(C)[nH]n2c1=O`, the survival is reported as -13% (active). Work on `COc1cccc(NC(=O)Cn2c(=O)n(Cc3ccc4c(c3)OCO4)c(=O)c3oc4ccccc4c32)c1` yielded a survival of 80%. Compound `COc1ccc(NC(=O)c2cc3c(=O)n(Cc4cccs4)ccc3nc2C)c(OC)c1` has a survival of 83%. Work on `CCc1ccc(CNC(=O)CSc2c3c(nc4ccc(Cl)cc24)CCCC3)cc1` yielded a survival of 76%. For `O=C(NC1CC(=O)N(c2ccccc2)C1)c1ccc(S(=O)(=O)N2CCCC2)cc1` (centres undefined), the survival was 133%. Compound `CCOc1ccc(N2CC(c3nc4ccccc4n3CCCCOc3ccc(OC)cc3)CC2=O)cc1` (centres undefined) has a survival of 71%. Compound `COc1ccc(-c2nc(SCC(=O)N3CCN(c4ccc(F)cc4)CC3)n[nH]2)cc1` has a survival of 85%. With `COC(=O)C(CCSC)NC(=O)Cn1ncc2c([nH]c3ccccc32)c1=O` (centres undefined) the survival was 47%. `CC(C)(C)NC(=O)c1ccc2nc(CCc3ccccc3)oc2c1` was tested, and the survival was 65%. `O=C(Nc1cccc(OCc2cc(=O)n3ccccc3n2)c1)Nc1cccc(C(F)(F)F)c1` was tested, and the survival was -6% (active). `CCOc1c(Cl)cc(CNc2ccc3[nH]c(=O)[nH]c3c2)cc1OC` was tested, and the survival was 88%. For `COc1ccc(NC(=O)CSc2nc(-c3ccccc3)nc3cc(=O)[nH]n23)cc1`, the survival was 73%. With `Cc1cccc(NC(=O)Cn2nnc(C(=O)NCc3cccs3)c2N)c1` the survival was 89%. `Cc1ccccc1C(=O)Nc1ccccc1C(=O)OCc1cc(=O)n2ccsc2n1` was tested, and the survival was 98%. Compound `Cc1nccn1S(=O)(=O)c1c(C(C)C)cc(C(C)C)cc1C(C)C` has a survival of 119%. For `CCc1nnc2c3ccccc3nc(Nc3cc(C)cc(C)c3)n12`, the survival was 37%. `COc1ccc(N2CC3=C(C2=O)C(c2ccc(Br)cc2)NC(=O)N3C)cc1` (centres undefined) showed a survival of 156%. Compound `CCc1ccc(NC(=O)Cn2c(=O)n(CC3CCCO3)c(=O)c3cc(OC)c(OC)cc32)cc1` (centres undefined) has a survival of 68%. `Cc1cccn2c(=O)c3cc(C(=O)NC(C)C)n(C)c3nc12` showed a survival of 82%. Work on `CSc1ccccc1NC(=O)C1=CC(c2ccc3c(c2)OCO3)=NS(=O)(=O)N1C` yielded a survival of 87%. Compound `COc1ccc(NC(=O)C2=C(C)Nc3ncnn3C2c2ccc[nH]2)cc1` (centres undefined) has a survival of 83%. In the case of `Cc1cccc(CSc2nnc3[nH]c(=O)cc(-c4ccccc4)n23)c1`, the survival is reported as 80%. In the case of `Cc1oc2ncnc(N3CCCCC3)c2c1C(=O)N1CCN(c2cccc(C(F)(F)F)c2)CC1`, the survival is reported as 87%. `CCOC(=O)CN(Cc1ccccc1)C(C(=O)NC1CCCCC1)c1ccccc1` (centres undefined) was tested, and the survival was -2% (active). `COCCNC(=O)c1sc2ncccc2c1-n1c(C)ccc1C` gave a survival of 88%. For `CCC(=O)N(CCC(c1ccccc1)c1ccc2c(c1)OCO2)Cc1ccc(OC(C)C)cc1` (centres undefined), the survival was 1% (active). `O=C(O)c1snc2c(=O)[nH]cnc12` was tested, and the survival was 105%. Work on `CCCCn1cc2c(c1-c1ccc(Cl)cc1)c(=O)n(C)c(=O)n2C` yielded a survival of 83%. In the case of `Cc1ccc(C(C)C)c(OCC(=O)Nc2ccc3c(c2)nc(CCNC(=O)c2ccco2)n3C)c1`, the survival is reported as 88%. Work on `O=C(NCC(c1cccnc1)N1CCN(Cc2ccccc2)CC1)C(=O)Nc1cccc(F)c1` (centres undefined) yielded a survival of 114%. Compound `COc1cccc(-c2ncnn2-c2sc3c(c2C#N)CCCCC3)c1OC` has a survival of 72%. Work on `Cc1ccc(-c2cc3ncc4c(n3n2)-c2cc(Cl)ccc2OC4)cc1` yielded a survival of 97%. For `Cc1ccc(O)c(-c2n[nH]c3c2C(c2ccccc2F)N(Cc2ccco2)C3=O)c1` (centres undefined), the survival was 11% (active). In the case of `CCC(Sc1ncnc2sc3c(c12)CCCC3)C(=O)OCC(C)C` (centres undefined), the survival is reported as -3% (active). In the case of `O=C(c1cc2ccc3cccnc3c2[nH]1)N1CCN(c2ccc(Cl)cc2)CC1`, the survival is reported as 91%. `COc1ccc(-c2nc(C)c(CCNC(=O)c3cccs3)s2)cc1OC` was tested, and the survival was 69%. `COc1ccccc1CNc1nc2ccccc2c2nc(-c3cccc(C)c3)nn12` was tested, and the survival was 9% (active). Work on `COc1cccc(NC(=O)CSc2nnc(-c3cccc(OC)c3)o2)c1` yielded a survival of 90%. For `CCOc1ccc(OCC)c(Nc2cc(C)nc3nc(-c4ccco4)nn23)c1`, the survival was -1% (active). `COc1cc(NC(=O)c2cc3c(=O)n(Cc4ccco4)ccc3nc2C)cc(OC)c1OC` was tested, and the survival was 63%. `CCOC(=O)c1cnc(N2CCN(c3cccc(C)c3C)CC2)c2ccccc12` showed a survival of 85%. `Cc1nc2c(-c3ccccc3)c(C)[nH]n2c(=O)c1Cc1ccc(Br)cc1` was tested, and the survival was -5% (active). `Cc1cc(C)cc(N2C(=O)N(CC(=O)c3ccc(Br)cc3)c3ccccc3S2(=O)=O)c1` showed a survival of 84%. In the case of `CC(=O)c1cc2c(cc1N/C(=N/S(=O)(=O)c1ccc(C)cc1)c1ccc(Cl)cc1)OCO2`, the survival is reported as 10% (active). `CCCCC(=O)Nc1nnc(SCc2cc(=O)n3cc(C)ccc3n2)s1` showed a survival of 63%. For `CCCCc1ccc(Nc2ncnc3c2cnn3-c2ccc(C)cc2)cc1`, the survival was -1% (active). With `Cc1ccc(NC(=O)CC(c2ccc(F)cc2)N2Cc3ccccc3C2=O)cc1C` (centres undefined) the survival was 88%. Compound `Cc1oc(-c2ccc(C(=O)NCCc3ccc(Cl)cc3)cc2)nc1CSc1ccccc1` has a survival of 59%. With `CCCN(CCC)S(=O)(=O)c1ccc(C(=O)N2CCn3c4c(c5cc(C)ccc53)CCCC42)cc1` (centres undefined) the survival was 82%. In the case of `O=C(Nc1ccc2nc(-c3ccccc3)[nH]c2c1)c1ccco1`, the survival is reported as 1% (active). With `Cc1ccc(-n2nc(C)c(C(=O)NCCCN3CCN(c4cccc(Cl)c4)CC3)c2-n2cccc2)cc1` the survival was -2% (active). Work on `COc1ccc(NC(=O)c2oc3ccc(S(=O)(=O)N4CCOCC4)cc3c2C)c(OC)c1` yielded a survival of 152%. `COc1cc(OC)c(OC)cc1CN1CCc2nc(N3CCN(c4ccccc4F)CC3)ncc2C1` showed a survival of 64%. In the case of `Cn1c(=O)c(=O)n(C)c2cc(N3CCCC3)c(NC(=O)c3ccccc3Cl)cc21`, the survival is reported as 86%. Compound `COc1cc2c(-c3ccccc3Cl)nc3c(c(C)nn3-c3ccccc3)c2cc1OC` has a survival of 73%. Work on `O=C(COc1ccc(Cl)cc1)NCC(c1ccco1)S(=O)(=O)c1ccc(Cl)cc1` (centres undefined) yielded a survival of 78%. For `COC(=O)c1c(-c2cccs2)csc1NC(=O)c1cc(OC)c(OC)c(OC)c1`, the survival was 76%. In the case of `Cc1ccc(C)c(NC(=O)CCc2nc(-c3ccc(C(C)(C)C)cc3)no2)c1`, the survival is reported as 109%. `COc1ccc2[nH]c(=O)c(CN(C(=O)Nc3ccccc3)C3CCCC3)cc2c1` showed a survival of 103%. `O=C(CN(c1ccc(Cl)c(C(F)(F)F)c1)S(=O)(=O)c1ccccc1)Nc1cccnc1` was tested, and the survival was 64%. With `CCOC(=O)c1c(S(=O)(=O)N2CCC(C(=O)Nc3ncccc3C)CC2)c(C)n(C)c1C` the survival was 72%. With `CCOc1ccc(-c2c(C)nn3c(-c4ccccc4)c(C(=O)NCCOC)cnc23)cc1OCC` the survival was -6% (active). Work on `COc1cccc(C(=O)Nc2ccc(C(=O)OCc3cc(=O)n4nc(C5CC5)sc4n3)cc2)c1` yielded a survival of 63%. Work on `CC(=O)c1ccc(NC(=O)CC2Nc3cc(C)c(C)cc3NC2=O)cc1` (centres undefined) yielded a survival of 78%. With `CCn1cc(C(=O)NCCCOC(C)C)c(=O)c2cc(S(=O)(=O)N3CCOCC3)ccc21` the survival was 131%. For `Cc1ccc(S(=O)(=O)c2nc(-c3ccco3)oc2SCC(C)C)cc1`, the survival was 39%. Work on `COc1ccccc1N1CCN(c2ncc3c(n2)CCN(Cc2ccccc2F)C3)CC1` yielded a survival of 67%. In the case of `CN(Cc1ccccc1)C(=O)c1cc(-c2cccc(Cl)c2)on1`, the survival is reported as -15% (active). `Cc1nc2nc(NCc3ccccc3Cl)[nH]n2c(=O)c1Cc1ccccc1` showed a survival of 86%. Compound `COc1ccccc1OCCn1c(C(C)Oc2ccccc2)nc2ccccc21` (centres undefined) has a survival of 76%. With `CCOc1ccc(NC(=O)N(Cc2cn(CC)c3ccccc23)C2CCCCCC2)cc1` the survival was 0% (active). Compound `CCc1nc2c(cnn2-c2ccc(C)cc2)c(=O)n1Cc1ccccc1` has a survival of 22%. In the case of `COC(=O)Cn1c(SCCOc2ccccc2OC)nc2ccccc21`, the survival is reported as 91%. For `CCCn1c2ccccc2c2cnn(CC(=O)NCC3CCN(Cc4ccccc4C)CC3)c(=O)c21`, the survival was 14% (active). `Cc1ccccc1CSc1nc2cc(C(=O)NC3CCCC3)ccc2c(=O)n1Cc1ccccc1` gave a survival of 94%. With `COc1cc(C(=O)Nc2ccc(OCc3cc(=O)n4ccc(C)cc4n3)cc2)cc(OC)c1OC` the survival was 0% (active). With `CCCN1C(=O)c2[nH]nc(-c3ccccc3O)c2C1c1ccc(OCc2ccccc2)c(OC)c1` (centres undefined) the survival was 64%. `CCCCNC(=O)c1c(C)oc2ncn(CC(C)C)c(=O)c12` was tested, and the survival was 1% (active). For `COc1ccc(NC(=O)c2cc3c(=O)n(Cc4cccs4)ccc3nc2C)cc1`, the survival was 59%. `Cc1sc2c(c1C)c(=O)n(Cc1ccccc1)c(=O)n2CC(=O)N(C)c1ccccc1` gave a survival of 89%. For `CCCOc1ccc(C2c3c(-c4ccccc4O)n[nH]c3C(=O)N2Cc2cccnc2)cc1` (centres undefined), the survival was 3% (active). `Cc1ccc(NC(=O)CN2C(=O)c3ccccc3Sc3ccc(C(=O)N4CCCC4)cc32)cc1` was tested, and the survival was 64%. `CC(C)NC(=O)c1nc2ccccc2s1` was tested, and the survival was 120%. For `CCOc1ccc(NC(=O)Cn2nnc(C(=O)NCc3cccs3)c2N)cc1`, the survival was 97%. With `CC(C)NC(=O)C1CCCN(c2ncnc3c2nc2n3CCCCC2)C1` (centres undefined) the survival was 73%. `COc1cccc(NC(=O)CSc2cc(C)c3ccccc3n2)c1` was tested, and the survival was 73%. `COC(=O)c1ccc2c(=O)n(CCCCCC(=O)N3CCN(c4cccc(C)c4C)CC3)c(=O)[nH]c2c1` was tested, and the survival was 97%. In the case of `COc1ccc(-n2ncc(C(=O)N3CCc4ccccc4C3)c2C2CCN(C(=O)OC(C)(C)C)CC2)cc1`, the survival is reported as 63%. `O=C(Nc1ccc(C(=O)N2CCN(c3ccc(Cl)cc3)CC2)cc1)c1nsc2ccccc12` was tested, and the survival was 81%. For `COC(=O)c1c(NC(=O)CCCOc2cccc(C)c2)sc2c1C(C(=O)OC)CC2` (centres undefined), the survival was -3% (active). Work on `CC1Cc2cc(S(=O)(=O)CCC(=O)NCc3ccccc3Cl)ccc2N1C(=O)C1CC1` (centres undefined) yielded a survival of 72%. `Cc1ccccc1CN1C(=O)c2ccccc2Sc2ccc(C(=O)NC(C)c3ccccc3)cc21` (centres undefined) showed a survival of 81%.
